The values that follow come from PubChem BioAssay (NCI).

About 83,000 compounds went through this panel and 20% of them were active in at least one assay; those are over-represented in the sample as a whole.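 Assay: single dose, 48 h. Readout: percent growth (0 = no net growth; negative = cell death). Active: <10.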 Unmarked numbers belong to inactive results. Activity calls are given as the source filed them.

The subject of one test is HCC-2998 colon. The test is described as follows: NCI-60 one-dose screen, 48 h (100 = growth as untreated, 0 = no growth, -100 = all killed). Particulars: 10 µM unless noted.
In the case of `Cc1cc(C)c(C=O)c(C)c1`, the growth is 108%.
For `CS(=O)(=O)Nc1cc(-c2ccc3ncnc(Nc4ccc5[nH]ncc5c4)c3c2)cnc1Cl`, the growth is 92%.
On to `COc1ccc(CNCCN2C(=O)c3ccc4c5c(ccc(c35)C2=O)C(=O)N(CCNCc2ccc(OC)cc2)C4=O)cc1`, for which the growth is -92.3% (active).
As for `O=c1[nH]c2c(s1)CCCC2CN1CCCCC1` (stereo not given), the growth is 100%.
On to `CCCc1cc2c(cc1Br)OCO2`, for which the growth was 103%.
On to `CCN(CCNc1cc(OC)cc2cccnc12)CCc1ccccc1`, for which the growth is 88.5%.
Same read-out and setting: for `Cc1c([N+](=O)[O-])cc(C(C)(C)C)cc1[N+](=O)[O-]` the value was 95.2%; for `COc1ccccc1/C=C1\Oc2cc(OCCCN3CCCC3)ccc2C1=O`, 102%; for `O=C(O)CNC(=O)CN1C(=O)c2ccccc2C1=O`, 106%.
On the same count and under the same terms, next, `CCN(CC)CCCC(Nc1c2ccc(Cl)cc2nc2ccc(OC)cc12)c1ccc(Cl)cc1` (stereo not given): -75.4% (active); `COc1cc(CNC(=O)CCCCC[P+](c2ccccc2)(c2ccccc2)c2ccccc2)c(OC)c2c1OCO2`: 57.6%.
In the case of `COc1cccc2cc(-c3cc4ccccc4[nH]3)/c(=N/C(=S)Nc3ccc(C)cc3)oc12`, the growth was 99.9%.
As for `COc1cc2nnn3c4ncccc4c(N=O)c3c2cc1OC`, the growth is 106%.
As for `COc1cc(NCC(O)CN(CC(C)C)C2CCCC2)c2ncccc2c1` (stereo not given), the growth is 97.3%.
In the case of `CCCCCCCCN1C(=O)/C(=c2\sc3n(c2=O)C2C(NN=3)N(CC)C(=O)N2CC)c2ccccc21` (stereo not given), the growth is 103%.
Consider `O=C(Nc1ccccc1)Oc1ccccc1-c1ccccc1`, for which the growth was 107%.
Take `CC1(c2ccccc2)NC(=O)N(CC(=O)Nc2cccc(I)c2)C1=O` (stereo not given): the growth was 106%.
The same measure, in the same setting: next, `COc1cc(NCC(O)CN(CC(C)C)CC(C)C)c2nc(C)ccc2c1` (stereo not given): 89.9%; `O=C(Nc1ccc(F)cc1)c1c(NC(=O)C(F)(F)F)sc2c1CCCCC2`: 10.1%.
On to `O=C(/C=C\c1ccc(OCCCCCC[P+](c2ccccc2)(c2ccccc2)c2ccccc2)cc1)c1ccc2c(c1)OCCO2`, for which the growth is 32.5%.
Consider `CCC(C)N(CCNc1cc(OC)cc2cccnc12)CCC(C)C` (stereo not given), for which the growth was 79.1%.
For `COC(=O)Nc1ccc(NC(=O)OC)cc1`, the growth is 106%.
For the compound `CCCCCCCCCCCCCCCCCCOc1ccccc1N`, the growth was 88.8%.
With `CCN1C(=O)N(CC)C2NC(SC)=NC21` (stereo not given), the growth is 99.3%.
Regarding `Cc1ccccc1C(c1ccccc1)c1ccccc1C`, the growth is 101%.
For the compound `CCNC(=O)c1[nH]cc(-c2ccc(OC)cc2)c1-c1cc(OC)cc(OC)c1`, the growth is 102%.
On to `CN(C)Cc1c(-c2ccccc2)[nH]c2ccccc12`, for which the growth was 98.2%.
Turning to `O=C(Nc1cccc(Cl)c1)Oc1c(Br)c(Br)c(Br)c(Br)c1Br`, the growth was 94.7%.
`COc1ccc(Cl)cc1NC(=O)c1c(NC(=O)C(F)(F)C(F)(F)F)sc2c1CCCCC2`: the growth was 15.9%.
On to `COc1ccc(-c2c[nH]c(C(=O)O)c2-c2cc(OC)c3c(c2OC)OCO3)cc1`, for which the growth is 100%.
Regarding `COc1cc(-c2cc(=O)oc3cc(O)ccc23)c(OC)c2c1OCO2`, the growth is 97.3%.
Take `COc1cc(NCCCN(CC(C)C)CC(C)C)c2ncccc2c1`: the growth was 86.4%.
As for `CCN(CC)S(=O)(=O)c1cccc([N+](=O)[O-])c1`, the growth is 101%.
Take `Cn1ncc2c(Nc3ccccc3Cl)nc(Cl)nc21`: the growth was 109%.
The same measure, in the same setting: next, `COc1cc(NCCN(CC(C)C)C2CCCC2)c2ncccc2c1`: 87.5%; `CC(=O)OCC(=O)[C@@]1(O)CC[C@H]2[C@@H]3CC(=C(Br)Br)C4=CC(=O)CC[C@]4(C)[C@H]3C(=O)C[C@@]21C`: 95.8%; `Cc1ccc(-c2c(Br)c(OC(=O)CO[C@@H]3C[C@H](C)CC[C@H]3C(C)C)c(-c3ccc(C)cc3C)c(Br)c2OC(=O)CO[C@H]2C[C@@H](C)CC[C@@H]2C(C)C)c(C)c1`: 108%.
On the same count and under the same terms, next, `COc1cc(/C=C/C(=O)c2c(C)oc3nc[nH]c(=O)c23)ccc1O`: 100%.

For another test, the system named is KM12 colon. The description is as above. Particulars: 10 µM unless noted.
Turning to `Cc1cc(C)c(C=O)c(C)c1`, the growth is 105%.
For `CS(=O)(=O)Nc1cc(-c2ccc3ncnc(Nc4ccc5[nH]ncc5c4)c3c2)cnc1Cl`, the growth is 102%.
For the compound `COc1ccc(CNCCN2C(=O)c3ccc4c5c(ccc(c35)C2=O)C(=O)N(CCNCc2ccc(OC)cc2)C4=O)cc1`, the growth is -81.8% (active).
Turning to `O=c1[nH]c2c(s1)CCCC2CN1CCCCC1` (stereo not given), the growth was 108%.
With `CCCc1cc2c(cc1Br)OCO2`, the growth is 113%.
On the same count and under the same terms, for `CCN(CCNc1cc(OC)cc2cccnc12)CCc1ccccc1` the value was 85.6%.
As for `Cc1c([N+](=O)[O-])cc(C(C)(C)C)cc1[N+](=O)[O-]`, the growth is 102%.
With `COc1ccccc1/C=C1\Oc2cc(OCCCN3CCCC3)ccc2C1=O`, the growth was 98.3%.
As to `O=C(O)CNC(=O)CN1C(=O)c2ccccc2C1=O`, the growth was 115%.
Turning to `CCN(CC)CCCC(Nc1c2ccc(Cl)cc2nc2ccc(OC)cc12)c1ccc(Cl)cc1` (stereo not given), the growth was -56.9% (active).
Turning to `COc1cc(CNC(=O)CCCCC[P+](c2ccccc2)(c2ccccc2)c2ccccc2)c(OC)c2c1OCO2`, the growth is 45.6%.
Consider `COc1cccc2cc(-c3cc4ccccc4[nH]3)/c(=N/C(=S)Nc3ccc(C)cc3)oc12`, for which the growth is 70.9%.
Take `COc1cc2nnn3c4ncccc4c(N=O)c3c2cc1OC`: the growth is 87%.
Same read-out and setting: next, `COc1cc(NCC(O)CN(CC(C)C)C2CCCC2)c2ncccc2c1` (stereo not given): 87%; `O=C(Nc1ccccc1)Oc1ccccc1-c1ccccc1`: 107%; `CC1(c2ccccc2)NC(=O)N(CC(=O)Nc2cccc(I)c2)C1=O` (stereo not given): 90.9%.
With `COc1cc(NCC(O)CN(CC(C)C)CC(C)C)c2nc(C)ccc2c1` (stereo not given), the growth was 75.5%.
Turning to `O=C(Nc1ccc(F)cc1)c1c(NC(=O)C(F)(F)F)sc2c1CCCCC2`, the growth is 2.08% (active).
For `O=C(/C=C\c1ccc(OCCCCCC[P+](c2ccccc2)(c2ccccc2)c2ccccc2)cc1)c1ccc2c(c1)OCCO2`, the growth was -76.4% (active).
Take `CCC(C)N(CCNc1cc(OC)cc2cccnc12)CCC(C)C` (stereo not given): the growth was 77.6%.
With `COC(=O)Nc1ccc(NC(=O)OC)cc1`, the growth is 111%.
Still for that read-out and setting: next, `CCCCCCCCCCCCCCCCCCOc1ccccc1N`: 39.8%.
For `CCN1C(=O)N(CC)C2NC(SC)=NC21` (stereo not given), the growth was 102%.
As for `Cc1ccccc1C(c1ccccc1)c1ccccc1C`, the growth was 98.2%.
Consider `CCNC(=O)c1[nH]cc(-c2ccc(OC)cc2)c1-c1cc(OC)cc(OC)c1`, for which the growth was 89.9%.
For `CN(C)Cc1c(-c2ccccc2)[nH]c2ccccc12`, the growth was 96.7%.
Consider `O=C(Nc1cccc(Cl)c1)Oc1c(Br)c(Br)c(Br)c(Br)c1Br`, for which the growth is 106%.
On the same count and under the same terms, next, `COc1ccc(Cl)cc1NC(=O)c1c(NC(=O)C(F)(F)C(F)(F)F)sc2c1CCCCC2`: 3.84% (active); `COc1ccc(-c2c[nH]c(C(=O)O)c2-c2cc(OC)c3c(c2OC)OCO3)cc1`: 105%; `COc1cc(-c2cc(=O)oc3cc(O)ccc23)c(OC)c2c1OCO2`: 93.8%.
The same measure, in the same setting: next, `COc1cc(NCCCN(CC(C)C)CC(C)C)c2ncccc2c1`: 84.7%; `CCN(CC)S(=O)(=O)c1cccc([N+](=O)[O-])c1`: 108%; `Cn1ncc2c(Nc3ccccc3Cl)nc(Cl)nc21`: 126%.
With `COc1cc(NCCN(CC(C)C)C2CCCC2)c2ncccc2c1`, the growth was 86.1%.
For the compound `CC(=O)OCC(=O)[C@@]1(O)CC[C@H]2[C@@H]3CC(=C(Br)Br)C4=CC(=O)CC[C@]4(C)[C@H]3C(=O)C[C@@]21C`, the growth is 93.6%.
Consider `Cc1ccc(-c2c(Br)c(OC(=O)CO[C@@H]3C[C@H](C)CC[C@H]3C(C)C)c(-c3ccc(C)cc3C)c(Br)c2OC(=O)CO[C@H]2C[C@@H](C)CC[C@@H]2C(C)C)c(C)c1`, for which the growth is 107%.
Take `COc1cc(/C=C/C(=O)c2c(C)oc3nc[nH]c(=O)c23)ccc1O`: the growth was 103%.
